We go through seven sequences from PMC7862700, “An all-to-all approach to the identification of sequence-specific readers for epigenetic DNA modifications on cytosine”.

Test in all cases: DAPPL (digital affinity profiling via proximity ligation, sequencing); 10 mM Tris-HCl pH 7.5, 50 mM NaCl, 1 mM DTT, 4% glycerol, room temperature, 30 min; GST-TFs on glutathione beads, 16-mer random dsDNA library, 0.1% formaldehyde crosslink after washing; high values mean tight binding
Settings in all cases: protein: recombinant; tags: N-terminal GST; dsDNA, one strand shown

One test has as its target T1, FLI1 (Homo sapiens, UniProt Q01543 1-452).
T1 sequence: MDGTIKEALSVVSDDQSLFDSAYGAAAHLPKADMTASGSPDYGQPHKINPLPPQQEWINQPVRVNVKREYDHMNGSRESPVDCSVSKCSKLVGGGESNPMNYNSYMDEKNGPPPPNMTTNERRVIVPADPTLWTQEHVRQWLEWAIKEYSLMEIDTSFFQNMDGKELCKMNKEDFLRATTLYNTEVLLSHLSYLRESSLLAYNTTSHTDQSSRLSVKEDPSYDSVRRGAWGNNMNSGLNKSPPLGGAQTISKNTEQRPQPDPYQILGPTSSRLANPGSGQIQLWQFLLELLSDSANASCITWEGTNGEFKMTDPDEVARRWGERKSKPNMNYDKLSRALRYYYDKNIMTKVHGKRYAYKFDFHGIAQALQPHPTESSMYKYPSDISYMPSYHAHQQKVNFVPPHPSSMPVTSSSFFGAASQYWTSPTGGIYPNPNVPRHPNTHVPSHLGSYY
In outline:
(§1)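 Human transcription factors carrying a GST fusion were produced in yeast, bound to glutathione beads, tagged with DNA barcodes and pooled together with a tag-only sample. Each pool was held with 200 nmole of a random double-stranded 16-mer DNA library in Tris/NaCl/DTT/glycerol buffer for 30 min at room temperature, then washed, crosslinked in 0.1% formaldehyde, proximity-ligated with BsaI/T4 ligase (1 h, 37 °C), PCR-amplified and sequenced on an Illumina NextSeq500. Binding signal is the read frequency of each hexamer for a given factor divided by its frequency in the tag-only sample.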

The target of the next test is T2, ELK1 (Homo sapiens, UniProt P19419 1-428).
T2 sequence: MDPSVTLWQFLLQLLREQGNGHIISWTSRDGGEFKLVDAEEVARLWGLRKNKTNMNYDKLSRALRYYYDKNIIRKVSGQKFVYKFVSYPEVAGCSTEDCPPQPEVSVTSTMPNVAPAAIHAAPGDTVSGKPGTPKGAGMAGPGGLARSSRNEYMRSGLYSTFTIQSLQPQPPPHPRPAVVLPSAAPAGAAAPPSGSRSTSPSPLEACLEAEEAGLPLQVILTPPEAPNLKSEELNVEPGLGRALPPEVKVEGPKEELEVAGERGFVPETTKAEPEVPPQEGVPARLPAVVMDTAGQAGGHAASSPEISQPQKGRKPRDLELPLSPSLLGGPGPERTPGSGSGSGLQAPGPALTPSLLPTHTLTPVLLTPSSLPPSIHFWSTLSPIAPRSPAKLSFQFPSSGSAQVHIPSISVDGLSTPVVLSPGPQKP
In outline: as §1

The next test concerns the target T3, GABPA (Homo sapiens, UniProt Q06546 1-454).
T3 sequence: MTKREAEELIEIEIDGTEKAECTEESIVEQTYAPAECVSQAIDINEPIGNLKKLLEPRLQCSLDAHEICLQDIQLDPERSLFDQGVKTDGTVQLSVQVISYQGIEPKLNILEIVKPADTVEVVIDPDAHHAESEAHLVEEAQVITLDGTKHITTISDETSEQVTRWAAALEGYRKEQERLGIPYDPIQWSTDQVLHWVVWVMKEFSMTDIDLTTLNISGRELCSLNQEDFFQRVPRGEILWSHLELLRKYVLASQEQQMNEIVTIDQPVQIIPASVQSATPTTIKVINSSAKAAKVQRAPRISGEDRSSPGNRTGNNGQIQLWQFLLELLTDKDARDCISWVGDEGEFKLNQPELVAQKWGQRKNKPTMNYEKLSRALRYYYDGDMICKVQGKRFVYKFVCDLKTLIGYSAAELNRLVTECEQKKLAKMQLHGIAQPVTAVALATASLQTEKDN
A digest of the protocol: as §1

Another test has as its target T4, ERG (Homo sapiens, UniProt P11308 1-479).
T4 sequence: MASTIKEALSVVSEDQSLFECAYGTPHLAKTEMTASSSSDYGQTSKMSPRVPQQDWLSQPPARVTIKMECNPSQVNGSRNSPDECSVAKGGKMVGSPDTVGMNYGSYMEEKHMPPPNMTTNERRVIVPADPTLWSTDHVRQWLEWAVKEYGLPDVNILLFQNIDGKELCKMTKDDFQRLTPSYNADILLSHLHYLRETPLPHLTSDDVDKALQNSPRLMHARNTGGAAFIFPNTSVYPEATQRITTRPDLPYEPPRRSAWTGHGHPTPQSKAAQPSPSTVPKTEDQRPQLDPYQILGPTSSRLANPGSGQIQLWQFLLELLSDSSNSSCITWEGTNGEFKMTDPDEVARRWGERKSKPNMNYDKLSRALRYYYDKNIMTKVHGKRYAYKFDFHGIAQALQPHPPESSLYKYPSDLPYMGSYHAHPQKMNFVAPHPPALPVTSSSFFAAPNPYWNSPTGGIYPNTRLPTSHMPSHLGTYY
A digest of the protocol:
as §1

The next test concerns the target ELF1 (Homo sapiens, UniProt P32519 1-619). A digest of the protocol: as §1
Another test addresses T5, EHF (Homo sapiens, UniProt Q9NZC4 1-300).
T5 sequence: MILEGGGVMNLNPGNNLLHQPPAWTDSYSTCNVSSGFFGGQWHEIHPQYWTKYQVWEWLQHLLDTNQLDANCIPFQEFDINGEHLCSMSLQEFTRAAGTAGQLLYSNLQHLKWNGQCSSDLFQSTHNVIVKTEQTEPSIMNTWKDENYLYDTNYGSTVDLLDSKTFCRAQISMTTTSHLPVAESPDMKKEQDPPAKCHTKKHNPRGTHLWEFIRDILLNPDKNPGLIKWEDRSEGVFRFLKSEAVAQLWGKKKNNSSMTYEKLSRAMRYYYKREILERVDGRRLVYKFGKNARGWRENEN
In outline:
as §1

Another test has as its target SPI1 (Homo sapiens, UniProt P17947 1-270). In outline: as §1
The next test addresses SPIB (Homo sapiens, UniProt Q01892 1-262). In outline: as §1
Another test has as its target T6, ELK3 (Homo sapiens, UniProt P41970 1-407).
T6 sequence: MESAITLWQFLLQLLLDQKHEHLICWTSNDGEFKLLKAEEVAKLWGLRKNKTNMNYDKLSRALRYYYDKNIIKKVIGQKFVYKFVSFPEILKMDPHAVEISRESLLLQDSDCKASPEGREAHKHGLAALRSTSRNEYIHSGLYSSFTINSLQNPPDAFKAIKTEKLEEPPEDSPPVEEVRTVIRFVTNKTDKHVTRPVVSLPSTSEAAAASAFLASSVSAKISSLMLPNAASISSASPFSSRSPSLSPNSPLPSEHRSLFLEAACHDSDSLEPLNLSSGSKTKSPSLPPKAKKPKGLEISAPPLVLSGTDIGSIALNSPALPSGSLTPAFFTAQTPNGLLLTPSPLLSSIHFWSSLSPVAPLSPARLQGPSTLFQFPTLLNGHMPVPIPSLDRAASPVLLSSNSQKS
A digest of the protocol: as §1

Chain of ELF1 (P32519 whole entry): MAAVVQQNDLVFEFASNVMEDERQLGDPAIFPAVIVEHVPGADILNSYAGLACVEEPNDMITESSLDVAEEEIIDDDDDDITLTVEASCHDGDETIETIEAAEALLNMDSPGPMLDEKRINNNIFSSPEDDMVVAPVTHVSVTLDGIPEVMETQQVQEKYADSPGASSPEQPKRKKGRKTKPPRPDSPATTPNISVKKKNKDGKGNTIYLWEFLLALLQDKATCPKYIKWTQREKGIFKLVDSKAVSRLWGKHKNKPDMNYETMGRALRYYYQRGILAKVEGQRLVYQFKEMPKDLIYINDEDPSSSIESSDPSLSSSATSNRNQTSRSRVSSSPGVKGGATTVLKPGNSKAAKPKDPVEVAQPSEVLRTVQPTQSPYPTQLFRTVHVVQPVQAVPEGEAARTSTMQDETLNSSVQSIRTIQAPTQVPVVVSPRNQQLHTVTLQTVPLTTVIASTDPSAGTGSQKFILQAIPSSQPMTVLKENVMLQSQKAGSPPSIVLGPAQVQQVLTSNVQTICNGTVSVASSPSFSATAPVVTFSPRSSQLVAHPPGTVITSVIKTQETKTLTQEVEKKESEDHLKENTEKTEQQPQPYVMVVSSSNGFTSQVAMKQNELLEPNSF
Chain of SPIB (Q01892 whole entry): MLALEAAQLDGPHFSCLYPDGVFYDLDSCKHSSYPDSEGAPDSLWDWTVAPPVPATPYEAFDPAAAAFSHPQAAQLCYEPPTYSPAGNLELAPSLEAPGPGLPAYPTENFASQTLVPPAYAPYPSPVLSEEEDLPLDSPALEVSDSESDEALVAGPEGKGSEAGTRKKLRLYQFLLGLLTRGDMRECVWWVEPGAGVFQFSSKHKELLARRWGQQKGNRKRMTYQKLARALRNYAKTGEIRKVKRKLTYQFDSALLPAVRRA

On to AATCTC, for which the binding signal with FLI1 was 1.26 fold enrichment (6-mer frequency, TF over GST control); with ELK1, 1.21 fold enrichment (6-mer frequency, TF over GST control); with GABPA, 1.28 fold enrichment (6-mer frequency, TF over GST control); with ERG, 1.19 fold enrichment (6-mer frequency, TF over GST control); in the test with ELF1 it was 1.16 fold enrichment (6-mer frequency, TF over GST control); with EHF it was 1.27 fold enrichment (6-mer frequency, TF over GST control). For the same sequence, the binding signal with SPI1 is 1.16 fold enrichment (6-mer frequency, TF over GST control); with SPIB it was 1.2 fold enrichment (6-mer frequency, TF over GST control); with ELK3, 1.15 fold enrichment (6-mer frequency, TF over GST control).

Turning to AAGGAT, the binding signal with FLI1 is 1.14 fold enrichment (6-mer frequency, TF over GST control); in the test with ELK1, 1.19 fold enrichment (6-mer frequency, TF over GST control); in the test with GABPA it was 1.12 fold enrichment (6-mer frequency, TF over GST control); with ERG, 1.17 fold enrichment (6-mer frequency, TF over GST control); with ELF1, 1.22 fold enrichment (6-mer frequency, TF over GST control); with EHF, 1.25 fold enrichment (6-mer frequency, TF over GST control). Moreover, the binding signal with SPI1 was 1.12 fold enrichment (6-mer frequency, TF over GST control); with SPIB, 1.19 fold enrichment (6-mer frequency, TF over GST control); with ELK3, 1.13 fold enrichment (6-mer frequency, TF over GST control).

Turning to ATGATA, the binding signal is 1.22 fold enrichment (6-mer frequency, TF over GST control) with FLI1; 1.23 fold enrichment (6-mer frequency, TF over GST control) with ELK1; 1.16 fold enrichment (6-mer frequency, TF over GST control) with GABPA; 1.26 fold enrichment (6-mer frequency, TF over GST control) in the test with ERG; 1.24 fold enrichment (6-mer frequency, TF over GST control) in the test with ELF1; 1.32 fold enrichment (6-mer frequency, TF over GST control) with EHF. The binding signal is 1.2 fold enrichment (6-mer frequency, TF over GST control) with SPI1; 1.21 fold enrichment (6-mer frequency, TF over GST control) with SPIB; 1.34 fold enrichment (6-mer frequency, TF over GST control) in the test with ELK3.

For the sequence TCTTGC, the binding signal with FLI1 is 1.29 fold enrichment (6-mer frequency, TF over GST control); with ELK1, 1.33 fold enrichment (6-mer frequency, TF over GST control); with GABPA, 1.28 fold enrichment (6-mer frequency, TF over GST control); in the test with ERG it was 1.24 fold enrichment (6-mer frequency, TF over GST control); with ELF1, 1.41 fold enrichment (6-mer frequency, TF over GST control); with EHF, 1.31 fold enrichment (6-mer frequency, TF over GST control). Besides, the binding signal was 1.28 fold enrichment (6-mer frequency, TF over GST control) in the test with SPI1; 1.33 fold enrichment (6-mer frequency, TF over GST control) with SPIB; 1.55 fold enrichment (6-mer frequency, TF over GST control) with ELK3.

In the case of GATGTT, the binding signal with FLI1 was 1.28 fold enrichment (6-mer frequency, TF over GST control); in the test with ELK1, 1.34 fold enrichment (6-mer frequency, TF over GST control); with GABPA, 1.27 fold enrichment (6-mer frequency, TF over GST control); in the test with ERG, 1.28 fold enrichment (6-mer frequency, TF over GST control); with ELF1, 1.25 fold enrichment (6-mer frequency, TF over GST control); with EHF, 1.32 fold enrichment (6-mer frequency, TF over GST control). Also, the binding signal was 1.25 fold enrichment (6-mer frequency, TF over GST control) with SPI1; 1.2 fold enrichment (6-mer frequency, TF over GST control) in the test with SPIB; 1.22 fold enrichment (6-mer frequency, TF over GST control) with ELK3.

Consider ATAGAT, for which the binding signal in the test with FLI1 was 1.16 fold enrichment (6-mer frequency, TF over GST control); with ELK1 it was 1.14 fold enrichment (6-mer frequency, TF over GST control); in the test with GABPA, 1.17 fold enrichment (6-mer frequency, TF over GST control); with ERG, 1.11 fold enrichment (6-mer frequency, TF over GST control); in the test with ELF1, 1.23 fold enrichment (6-mer frequency, TF over GST control); with EHF, 1.17 fold enrichment (6-mer frequency, TF over GST control). The binding signal with SPI1 is 1.07 fold enrichment (6-mer frequency, TF over GST control); with SPIB, 1.16 fold enrichment (6-mer frequency, TF over GST control); with ELK3, 1.23 fold enrichment (6-mer frequency, TF over GST control).

TGGCTC: the binding signal in the test with FLI1 is 1.4 fold enrichment (6-mer frequency, TF over GST control); with ELK1, 1.43 fold enrichment (6-mer frequency, TF over GST control); with GABPA, 1.47 fold enrichment (6-mer frequency, TF over GST control); with ERG it was 1.43 fold enrichment (6-mer frequency, TF over GST control); with ELF1, 1.46 fold enrichment (6-mer frequency, TF over GST control); with EHF, 1.34 fold enrichment (6-mer frequency, TF over GST control). The binding signal is 1.16 fold enrichment (6-mer frequency, TF over GST control) with SPI1; 1.39 fold enrichment (6-mer frequency, TF over GST control) in the test with SPIB; 1.3 fold enrichment (6-mer frequency, TF over GST control) in the test with ELK3.
